Only some compounds are listed: those with a hit (about 3.9% of all), similar ones and a draw of the others.
PrPC surface inh: cell surface PrPC inhibition, primary TR-FRET screen | TR-FRET read-out | inhibition, % at 13.8 µM | 0.43% of 370,000 active; in the data active = inhibition above about 24%; note: 0% = median of the test wells and 100% = reference compound wells
Mtb FBA inh: inhibits M. tuberculosis FBA enzyme | P9WQA3 | purified M. tuberculosis FBA, fluorescence read-out | inhibition, % at 1 µM | 2.3% of 360,000 active;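 note: 0% = vehicle and 100% = reference inhibitor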
Target sequence (P9WQA3 whole entry, looked up): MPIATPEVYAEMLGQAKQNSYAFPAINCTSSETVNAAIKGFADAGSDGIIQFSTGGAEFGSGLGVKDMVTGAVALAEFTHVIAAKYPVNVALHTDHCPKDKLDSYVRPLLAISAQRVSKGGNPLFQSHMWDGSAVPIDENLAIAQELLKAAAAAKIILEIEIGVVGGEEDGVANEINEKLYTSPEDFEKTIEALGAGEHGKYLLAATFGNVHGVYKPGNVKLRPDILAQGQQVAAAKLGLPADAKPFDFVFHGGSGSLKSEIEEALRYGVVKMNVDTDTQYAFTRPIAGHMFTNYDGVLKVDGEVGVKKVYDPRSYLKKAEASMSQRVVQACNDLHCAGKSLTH
GDH-TPI counter-1: inhibits GDH-TPI coupling enzymes, artifact for Mtb FBA screen; GDH-TPI coupled enzyme counterscreen, NADH absorbance; 1.2% of 360,000 active; inhibition, % at 4.8 µM; in the data active = inhibition above about 30%;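 note: 0% = DMSO wells and 100% = wells lacking the enzyme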
Vc quorum ag: induces V. cholerae light production without autoinducers | V. cholerae BH1578 lux reporter, luminescence, 6 h | activation, % at 18.7 µM | 0.16% of 350,000 active; in the data active = activation mostly above about 9.7%, no sharp cut-off
SARS 3CLpro inh: SARS-CoV 3CLpro protease inhibition. recombinant SARS-CoV 3CLpro, quenched FRET peptide cleavage. inhibition, % at 6 µM. P0C6X7. 0.14% of 290,000 active; in the data active = inhibition above about 12%
Mtb FBA inh conf: Mtb FBA inhibition, confirmed. 78% of 5,600 active. purified M. tuberculosis FBA, fluorescence read-out. shares compounds with Mtb FBA inh. inhibition, % at 1 µM. AID 651616;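 note: 0% = vehicle wells and 100% = reference inhibitor wells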
GDH-TPI counter-2: counter-screen for M. tuberculosis FBA inhibitors: GDH-TPI coupled enzyme inhibition | 81% of 5,600 active | inhibition, % at 1 µM | shares compounds with Mtb FBA inh | GDH-TPI coupled enzyme counterscreen, fluorescence; in the data active = inhibition above about 10%
GDH-TPI dose: counter-screen for M. tuberculosis FBA inhibitors: GDH-TPI dose response; AID 652145; 79% of 170 active; GDH-TPI coupled enzyme assay, fluorescence, artifact counterscreen; shares compounds with Mtb FBA inh; IC50, µM; call rule not given here
* marks the source's active call; other numbers are inactive results; i = inactive; . = no result shown; + = active, no number. Cut-off read from the data, not from the text of the source, unless noted: active = inhibition above about 27%; inactive = the rest.

SMILES | PrPC surface inh | Mtb FBA inh | GDH-TPI counter-1 | Vc quorum ag | SARS 3CLpro inh | Mtb FBA inh conf | GDH-TPI counter-2 | others
CCC(C)NC(=O)c1cc2c(=O)n(CC)c3ccccc3c2s1 (centres undefined) | -1 | 48* | 18 | 0 | 0 | 100* | 92*
COc1ccc(-n2cc(CNC3CCN(C)CC3)c(-c3cccc(F)c3)n2)cc1 | -15 | 64* | 13 | -1 | 5 | 189* | 162*
COc1ccc(CC(=O)Nc2ccc(N3CCOCC3)cc2)cc1OC | 5 | 0 | -4 | 0 | -1 | . | .
O=C1NC(=S)N/C1=C/c1cccc([N+](=O)[O-])c1O | -16 | -6 | 5 | i | 3 | . | .
Cc1ccc(OCCn2c(=S)[nH]c3c(N)ncnc32)cc1 | -5 | 3 | -3 | 0 | 5 | . | .
COC(=O)[C@]12C[C@H](CC(=O)NCc3cccc(C(F)(F)F)c3)C(=O)N(Cc3cccc4ccccc34)C1=C[C@H](C(C)(C)C)O[C@@H]2C | 6 | . | . | . | . | . | .
Cc1c(OC(C)C(=O)NCc2ccncc2)ccc2c3c(c(=O)oc12)CCCC3 (centres undefined) | 17 | 34* | 12 | i | -5 | 0 | -3
CCN1CCCC1Cn1cnc2c([nH]c3ccc(C)cc32)c1=O (centres undefined) | -7 | 37* | 20 | i | 0 | 60* | 37*
CCCCN1C[C@H](COC(=O)CCC)Oc2cccc(F)c2S1(=O)=O | 3 | -1 | 4 | i | . | . | .
COc1ccc(CNC(=O)CCCC2=NS(=O)(=O)c3ccccc3N2)cc1 | 0 | 102* | 4 | 0 | 4 | 132* | 139*
CC(C)c1ccc(NC(=O)c2ccc(-c3ccnn3C)c3ccoc23)cc1 | . | -2 | 8 | 0 | . | . | .
CC(O)C(NS(=O)(=O)c1ccc(Cl)cc1)C(=O)OCC(=O)c1ccc2c(c1)NC(=O)CO2 (centres undefined) | 4 | 1 | 4 | 1 | . | . | .
CCCn1c(=N)c(S(=O)(=O)c2ccccc2)cc2c(=O)n3cccc(C)c3nc21 | -6 | 2 | -7 | 0 | -4 | . | .
CCCCNC(=O)N(O)C1N(/N=C/c2ccccc2F)C(=S)SC1(C)C (centres undefined) | 10 | 1 | 10 | 0 | -6 | . | .
C=CCn1c(N)c(C(=O)Nc2ccccc2)c2nc3ccccc3nc21 | -4 | 10 | 5 | -1 | -1 | . | .
COc1ccccc1N1C(=O)c2ccccc2NC1c1ccc(O)cc1 (centres undefined) | 2 | 42* | -7 | -1 | 3 | 52* | 45*
CN1CC=C2C(C#N)=C(N)C(C#N)(C#N)C(c3ccsc3)C2C1 (centres undefined) | -16 | 30* | 8 | i | -9 | 79* | 65*
COc1ccc2c(c1)cc(C(=O)O)n2C | 1 | 64* | 6 | 0 | -3 | + | +
COc1cccc2c3c(c(C)nc12)CC(C)O3 (centres undefined) | -8 | 40* | 4 | 4 | -2 | 106* | 75*
CC(C)c1ccc(S(=O)(=O)N2CCN(CC(O)CN3CCOCC3)CC2)cc1 (centres undefined) | -10 | 51* | -1 | 0 | . | 82* | 70*
O=C(/C=C/c1ccco1)Nc1ccc(-c2nc3ccccc3[nH]2)cc1 | -4 | 5 | 9 | 1 | -3 | . | .
CC(C)(C)SCCNC(=O)/C=C/c1cccc([N+](=O)[O-])c1 | -17 | 2 | 6 | 0 | -1 | . | .
COC(CNC(=O)CCc1c(C)nc2c(c(C)nn2-c2ccc(C)cc2)c1C)OC | 6 | 40* | 19 | i | -1 | -12 | -12
COc1ccc(-c2cccc(NS(=O)(=O)c3cc([N+](=O)[O-])c(C)c([N+](=O)[O-])c3)c2)nn1 | -3 | -1 | -8 | 0 | . | . | .
CCOCCCn1c(SC(C)C(=O)NCC2CCCO2)nc2sc(C)c(C)c2c1=O (centres undefined) | 3 | -1 | 10 | -2 | . | . | .
SMILES | PrPC surface inh | Mtb FBA inh | GDH-TPI counter-1 | Vc quorum ag | SARS 3CLpro inh | Mtb FBA inh conf | GDH-TPI counter-2 | others
COc1cccc2c(=O)cn[nH]c12 | -3 | 76* | 19 | 0 | 2 | 6 | -4
COc1ccc2c(C)c(CC(=O)N3CCN(C(=O)C4COc5ccccc5O4)CC3)c(=O)oc2c1C (centres undefined) | -3 | 78* | 9 | 0 | -4 | 162* | 131*
CC(=O)Nc1ccc(S(=O)(=O)CC(=O)CS(=O)(=O)c2ccc(NC(C)=O)cc2)cc1 | -4 | 2 | 13 | -1 | . | . | .
CCOC(=O)c1oc2c(CN3CCCCC3C)c(O)ccc2c(=O)c1-c1ccc(OC)c(OC)c1 (centres undefined) | -8 | 2 | 15 | 0 | 7 | . | .
COC(=O)c1cc(=O)c2cccc(OC)c2[nH]1 | 2 | 43* | 16 | 1 | -3 | + | +
C=CCn1c(O)c(C=Nc2c(C)n(C)n(-c3ccccc3)c2=O)c(=O)[nH]c1=O | 11 | 1 | 11 | 1 | 4 | . | .
CCn1c(-c2ccc(N)cc2)nc2ccccc21 | -1 | 83* | 3 | 0 | -5 | 102* | 78*
Cc1csc2nc3cc(C(N)=O)ccc3c(=O)n12 | -1 | 72* | 11 | i | . | + | +
Cc1cccn2c(=O)c3cc(C#N)c(=NC(=O)c4cccs4)n(CC(C)C)c3nc12 | -3 | 35* | 1 | -1 | -1 | + | 190*
Cc1cccc(OC(=O)Nc2ccc(C(=O)O)c(O)c2)c1 | 1 | 29* | 16 | 0 | . | + | 180*
CC(C)(C)c1ccc(OCC(=O)N/N=C/c2ccc(N3CCOCC3)cc2)cc1 | -1 | 27* | 23 | 0 | 3 | 62* | 43*
COc1cc2c(c(OC)c1)C(=O)O[C@H](C)C[C@@H]1O[C@H]1CCCCC(=O)C2 | 0 | . | . | . | . | . | .
COc1ccc2c(C)cc3n[nH]c(=S)n3c2c1 | 4 | 37* | 28 | -1 | -5 | 33* | 21*
COc1ccc(-c2cn3cccc(C)c3n2)cc1F | -4 | 31* | -2 | -2 | -7 | -4 | -7
Cn1c(=O)c(-c2ccccc2)nn2c3ccccc3nc12 | -10 | -1 | 14 | 6 | -5 | . | .
Cc1nn(-c2ccccc2)c2sc(C(=O)NCCN3CCOCC3)cc12 | 4 | 33* | 10 | -1 | -5 | 92* | 83*
CCN(CC)c1ccc(/C=C(\C#N)C(N)=O)cc1 | -7 | -29 | 6 | i | 0 | . | .
O=C(Nc1nccs1)c1sc2ccccc2c1Cl | -7 | 2 | 24 | 6 | -4 | . | .
COc1ccc(-c2cc(-c3ccco3)[nH]c(=O)c2C#N)cc1OC | -18 | 49* | 28 | 0 | 6 | 44* | 36*
